Usually inhibition stands for the relative decrease from the control value, in per cent.

The source of these data is PubChem BioAssay AID1063 (University of Pittsburgh Molecular Library Screening Center, 2008).

Screen size: about 200,000 compounds; about 18,000 (9%) were called active. For the sample, actives were picked, then their nearest neighbours and some compounds at random. A number with no mark means an inactive call. Rule as the data show it: active = inhibition above about 50%; inactive = the rest.

This assay in a line: Leishmania major promastigote growth inhibition, primary screen (AID 1063).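 Also: promastigotes grown with compound for 44 hours at 28 °C.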 The conditions noted are these: Leishmania major promastigotes, resazurin fluorescence viability; at 10 µM; stronger effect = higher value. For orientation: Alamar Blue is a resazurin reagent that responds to reducing activity.
In the case of `O=C(NCc1ccco1)c1ccc(NS(=O)(=O)c2cccc([N+](=O)[O-])c2)cc1`, the inhibition is -9.32%.
Consider `COc1ccc(C/C(N)=N/OC(=O)c2ccco2)cc1OC`, for which the inhibition was -5.88%.
With `COc1cc2[nH]c(=S)n(Cc3ccc(F)cc3)c(=O)c2cc1OC`, the inhibition is -5.46%.
Regarding `O=C(C1=C[C@H](c2ccc(C(F)(F)F)cc2)C[C@H](OCc2ccc(CO)cc2)O1)N1CCN(Cc2ccccc2)CC1`, the inhibition was 25.6%.
In the case of `CCOC(=O)C1=C(CC)Nc2ccccc2N=C1N`, the inhibition is -8.37%.
`CC(O)CNCCOc1cccc(Oc2ccccc2)c1` (stereo not drawn): the inhibition is 95.9% (active).
Consider `Cc1cccc(NC(=S)NC(=O)c2ccc(Br)o2)c1`, for which the inhibition was -3.34%.
`NC(N)=Nc1nc2ccc(Br)cc2c(=O)[nH]1`: the inhibition was 16.6%.
The value for `COc1ccc(S(=O)(=O)N2CCOCC2)cc1C(=O)Nc1nc2ccccc2s1` was -3.71%; that for `CCOc1ccc(C(C)C)cc1S(=O)(=O)n1nc(C)cc1C` was 0.47%.
Consider `COc1ccc(F)cc1C(=O)C1CCCN(C(=O)CCc2ccccn2)C1` (stereo not drawn), for which the inhibition was -6.74%.
With `Cc1ccc(N(Cc2ccc(C(=O)Nc3ccccc3C(=O)NCc3ccco3)cc2)S(C)(=O)=O)cc1C`, the inhibition is 61.3% (active).
Consider `CCOC(=O)C1=C(CN2CCc3ccccc32)NC(=O)NC1c1cc(C)ccc1C` (stereo not drawn), for which the inhibition is 11.4%.
As to `CCOc1cccc(/C=C/c2ccc3ccccc3n2)c1OC(C)=O`, the inhibition was 66% (active).
In the case of `CC(C(=O)N=Nc1c(O)n(C)c2ccc(Br)cc12)n1cnc2ccccc2c1=O` (stereo not drawn), the inhibition is 7.13%.
`COc1nc(N=C(N)N)nc2c(C)cccc12`: the inhibition is 29%.
As for `CCc1ccc(NC(=O)c2ccc(Cn3cc([N+](=O)[O-])cn3)cc2)cc1`, the inhibition is -3.55%.
Turning to `Cc1c(CN2CCCCC2)c(O)n(CCO)c(=O)c1C#N`, the inhibition is 3.34%.
For the molecule `C(=N\Nc1ccc2ccccc2n1)/c1ccc2c(c1)OCO2`, the inhibition was 52.1% (active).
In the case of `COC(C(=O)Nc1ccc(C(C)=O)cc1)c1ccccc1` (stereo not drawn), the inhibition was -5.21%.
Turning to `COC(=O)C1=C(C)NC(=O)/C1=C/c1ccc(CNS(=O)(=O)c2ccc(C)cc2)o1`, the inhibition is 15.8%.
Consider `COCCN(CCOC)S(=O)(=O)c1ccc(C(=O)Nc2nc3c(s2)CCc2ccccc2-3)cc1`, for which the inhibition was 78.1% (active).
Consider `Cc1cc(/C=N/NC(N)=O)c(C)n1C1CCCCC1`, for which the inhibition is 2.71%.
Regarding `COc1ccc(/C=C(/NC(=O)c2ccc(C)cc2)c2nc3ccccc3[nH]2)cc1OC`, the inhibition was 16.1%.
As to `COC(=O)c1c(C(=O)OC)c(-c2cccc(C)c2)n2c1CS(=O)C2` (stereo not drawn), the inhibition is -12.1%.
As to `CCC(=O)OCCNc1nc(-c2ccccc2)nc2ccccc12`, the inhibition was 88.4% (active).
For the molecule `CC(=O)NCCc1nc2cc(NC(=O)c3ccccc3)ccc2n1C`, the inhibition is -4.08%.
As to `O=C(CSCc1ccc(Cl)cc1)N1CCCCC1`, the inhibition is -3.7%.
